Sampled rows, rich in hits. Any-hit rate of the full collection: about 3.2%.
USP2a inh: USP2a (human) protease inhibition | O75604 | USP2 core, Ub-CHOP2 coupled fluorogenic reporter, 485/531 | Potency, µM (highest dose often 38.3 µM), for inactives: at the highest dose activity change, negative = inhibition, hits mostly inhibitors | actives 0.01% (n = 330,000) | AID 463254;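 further: potency means the concentration at half of the fitted maximal effect; plate controls were DMSO wells for no effect and full inhibition by NEM control for full effect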
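Deubiquitinase activity read as fluorescence (485/531 nm) after Ub-CHOP2 cleavage activates the enterokinase reporter on its substrate; USP2 core 10nM, Ub-CHOP2 and substrate 25nM each, 30min compound preincubation then 60min RT; data normalized to NEM, curves fitted.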
PLK1 PBD block: PLK1 (human) polo-box domain binding inhibition; Potency, µM, for the others: max response, negative = inhibition, hits mostly inhibitors; actives 2.8% (n = 360,000); Plk1 PBD binding of FITC phosphopeptide, fluorescence polarization; further: potency means the concentration at half of the fitted maximal effect; series mostly up to about 57 µM; nearly all actives have a fitted effect of over 65% in size
Target sequence (P53350 whole entry, looked up, the tested form may be a part): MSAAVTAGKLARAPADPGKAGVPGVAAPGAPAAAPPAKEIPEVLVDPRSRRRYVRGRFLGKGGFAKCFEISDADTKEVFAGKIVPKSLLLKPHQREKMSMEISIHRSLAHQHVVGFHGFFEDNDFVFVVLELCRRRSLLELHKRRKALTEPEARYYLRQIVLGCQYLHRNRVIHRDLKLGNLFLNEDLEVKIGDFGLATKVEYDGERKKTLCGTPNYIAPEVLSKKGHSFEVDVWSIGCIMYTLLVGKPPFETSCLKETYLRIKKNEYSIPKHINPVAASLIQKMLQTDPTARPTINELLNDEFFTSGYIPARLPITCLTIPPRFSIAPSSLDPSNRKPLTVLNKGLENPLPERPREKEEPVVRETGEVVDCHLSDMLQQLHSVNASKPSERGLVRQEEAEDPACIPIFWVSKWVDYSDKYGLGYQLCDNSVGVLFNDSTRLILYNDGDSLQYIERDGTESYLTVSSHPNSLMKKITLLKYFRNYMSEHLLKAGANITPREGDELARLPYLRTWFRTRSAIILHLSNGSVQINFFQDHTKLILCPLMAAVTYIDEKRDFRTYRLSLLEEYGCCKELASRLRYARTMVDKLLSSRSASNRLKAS
USP1-UAF1 inh: USP1/UAF1 (human) deubiquitinase inhibition | actives 0.23% (n = 390,000) | O94782 | recombinant USP1/UAF1, Ub-Rhodamine cleavage fluorescence | AID 743255 | Potency, µM (highest dose often 57.1 µM), for inactives: at the highest dose activity change, negative = inhibition, hits mostly inhibitors; further: potency means the concentration at half of the fitted maximal effect; nearly all actives have a fitted effect of over 60% in size
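In this screen, compounds sit with the deubiquitinase complex (1nM) for 15 min at room temperature before Ub-Rho is added at 150nM final. Fluorescence rise is then followed for 6 reads every 60 seconds.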
GALK inhibitor: blocks human galactokinase activity. P51570. Purified GALK, Kinase-Glo residual ATP luminescence. Potency, µM (doses to about 57.5 µM), for inactives: at the top dose activity change, negative = inhibition, actives largely listed as inhibitors. actives 0.007% (n = 270,000). AID 1868; further: potency means the concentration at half of the fitted maximal effect
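Luminescence from leftover ATP (Ultra-Glo luciferase/luciferin) served as read-out after a 1 h room-temperature reaction of 5 nM GALK with 35 uM ATP and 100 uM galactose.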
FBPA coupling cs: coupling enzyme interference in Giardia aldolase counter-screen. coupling enzyme system counterscreen, AmpLite Red fluorescence. activity change, negative = inhibition, % at 58.2 µM, hits read low. actives 0.67% (n = 290,000); in the data active means activity change below about -30%
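Compounds tested against the coupling enzymes alone at 57.5 uM final; readout was AmpLite Red fluorescence (525/598 nm) after 20 min at RT.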
VDR inhibitor: blocks the human vitamin D receptor | AID 504847 | VDR-SRC2-3 peptide fluorescence polarization, 2 h | Potency, µM, for the others: max response, negative = inhibition, hits mostly inhibitors | P11473 | actives 0.93% (n = 400,000); further: potency means the concentration at half of the fitted maximal effect
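FP read-out; VDR + SRC2-3 coactivator peptide; 23 nl compound by pintool; 2 h RT incubation; reagents held at 4 deg C, protected from light.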
Active calls of the source: *. Unless noted, the call rests on the fitted dose curve; in most records, active means well fitted curve in the direction sought with a large enough effect; inconclusive means small, poorly fitted or top-dose-only effect, or another doubt; inactive means no such curve, though single readings can be large; an effect the other way counts as inactive or inconclusive. Unless noted, on the % scale 0 is the no-effect control and ±100 the full control effect.

`O=C(CSc1nnc(SCc2ccc(Cl)cc2)s1)N/N=C/c1ccc(C(=O)O)cc1` gave USP2a inh 0%, PLK1 PBD block 67µM*, USP1-UAF1 inh -18%, FBPA coupling cs 10 and VDR inhibitor -7%.
`Cc1cc(CC(C)C)n(-c2nc3ccccc3c(=O)n2OCC(N)=O)n1` gave USP2a inh 1%, PLK1 PBD block 21µM*, USP1-UAF1 inh -19%, GALK inhibitor 0%, FBPA coupling cs 0 and VDR inhibitor -15%.
COc1ccc(Nc2ccc(C(N)=O)cc2[N+](=O)[O-])cc1 was read as USP2a inh -1%, PLK1 PBD block -3%, USP1-UAF1 inh -10%, GALK inhibitor 5%, FBPA coupling cs 0 and VDR inhibitor 9%.
Screening CN(C)S(=O)(=O)c1cccc(C(=O)Nc2cc(S(=O)(=O)N3CCOCC3)ccc2N2CCCC2)c1 returned PLK1 PBD block 5.3µM*, USP1-UAF1 inh -25% and VDR inhibitor 45µM*.
c1ccc2oc(SCc3nc4ccccc4s3)nc2c1 was read as PLK1 PBD block -12%, USP1-UAF1 inh -24%, GALK inhibitor 3%, FBPA coupling cs 1 and VDR inhibitor 6%.
Screening CN1CCN(S(=O)(=O)c2cccc(C(=O)Nc3ccccc3N3CCCC3)c2)CC1 returned USP2a inh 0%, PLK1 PBD block -8%, USP1-UAF1 inh -4%, GALK inhibitor 1% and VDR inhibitor -5%.
Screening Cc1ccc(S(=O)(=O)/N=C2\C=C(Nc3cccc(C(=O)O)c3)C(=O)c3ccccc32)cc1 returned USP2a inh -7%, PLK1 PBD block 60µM*, USP1-UAF1 inh 14µM*, GALK inhibitor -29%, FBPA coupling cs -47* and VDR inhibitor -1%.
Screening Cc1ncc(CO)c(/C=N/NC(=S)Nc2ccc(C(C)C)cc2)c1O returned USP2a inh 0%, PLK1 PBD block 12µM*, USP1-UAF1 inh -29%, GALK inhibitor -2%, FBPA coupling cs 0 and VDR inhibitor inconclusive.
Screening Cc1[nH]c2ccccc2c1C(C#N)(C#N)C1C(=O)c2ccccc2C1=O returned USP2a inh 1%, PLK1 PBD block inconclusive, USP1-UAF1 inh inconclusive, GALK inhibitor 3%, FBPA coupling cs -36* and VDR inhibitor -25%.
`O=C(COc1ncnc2ccccc12)N1CCN(S(=O)(=O)c2ccc(Cl)cc2)CC1` gave USP2a inh -3%, PLK1 PBD block 30µM*, USP1-UAF1 inh -14%, GALK inhibitor 2%, FBPA coupling cs -2 and VDR inhibitor -10%.
`Cc1ccc([N+](=O)[O-])cc1S(=O)(=O)N1CCNCC1` gave USP2a inh 0%, PLK1 PBD block 15µM*, USP1-UAF1 inh -5%, GALK inhibitor 10%, FBPA coupling cs 1 and VDR inhibitor -26%.
For O=c1[nH]c(CSc2ncn[nH]2)nc2ccccc12 the results were USP2a inh -1%, PLK1 PBD block 1%, USP1-UAF1 inh 0%, GALK inhibitor 2%, FBPA coupling cs 4 and VDR inhibitor -14%.
`COc1ccc(CCNS(=O)(=O)c2cccc([N+](=O)[O-])c2)cc1OC` gave USP2a inh 2%, PLK1 PBD block -15%, USP1-UAF1 inh -1%, GALK inhibitor 4%, FBPA coupling cs 1 and VDR inhibitor -28%.
Cn1c(CNC(=O)C(Cc2ccccc2)NC(=O)c2cccc(F)c2)cc(=O)n(C)c1=O (stereo unspecified) was read as USP2a inh -1%, PLK1 PBD block 27µM*, USP1-UAF1 inh 2%, GALK inhibitor 3%, FBPA coupling cs -1 and VDR inhibitor -10%.
Screening Cc1ccc(NC(=O)N2CCN(S(=O)(=O)c3ccccc3)CC2)cc1 returned USP2a inh 1%, PLK1 PBD block -5%, USP1-UAF1 inh 8%, GALK inhibitor 0%, FBPA coupling cs 1 and VDR inhibitor 13%.
For CSCCC(NC(=O)c1ccccc1Cl)C(=O)NCC(c1cccs1)N(C)C (stereo unspecified) the results were USP2a inh 0%, PLK1 PBD block -4%, USP1-UAF1 inh -23% and VDR inhibitor 15%.
`CN(CCC(=O)c1ccccc1)CCC(=O)c1ccccc1` gave USP2a inh 1%, PLK1 PBD block 27µM*, USP1-UAF1 inh -12%, GALK inhibitor 2%, FBPA coupling cs 5 and VDR inhibitor -12%.
CCCCCC(=O)Nc1cc(S(=O)(=O)O)cc2cc(S(=O)(=O)O)cc(O)c12 was read as PLK1 PBD block 6µM*, USP1-UAF1 inh inconclusive and VDR inhibitor inconclusive.
Screening COc1ccc(NC(=O)COC(=O)C2CCCN2C(=O)OC(C)(C)C)cc1Cl (stereo unspecified) returned PLK1 PBD block -1% and USP1-UAF1 inh -12%.
O=C(C(=O)N1CCOCC1)c1c[nH]c2ccccc12 was read as USP2a inh 0%, PLK1 PBD block -9%, USP1-UAF1 inh -15%, GALK inhibitor 1%, FBPA coupling cs 2 and VDR inhibitor -3%.
`CC1CCCCC1NC(=O)CSc1nncn1N` (stereo unspecified) gave USP2a inh 1%, PLK1 PBD block 21µM*, USP1-UAF1 inh -17%, GALK inhibitor 5%, FBPA coupling cs 0 and VDR inhibitor -7%.
Screening COCC(C)NS(=O)(=O)c1ccc(C)cc1 (stereo unspecified) returned USP2a inh 1%, PLK1 PBD block 3%, USP1-UAF1 inh 1%, GALK inhibitor -3%, FBPA coupling cs 0 and VDR inhibitor 3%.
For COc1ccc(Br)cc1CNC(=O)C1CCCN(S(=O)(=O)N2CC(C)CC(C)C2)C1 (stereo unspecified) the results were USP2a inh 9%, PLK1 PBD block -6%, USP1-UAF1 inh -26%, GALK inhibitor -3%, FBPA coupling cs 0 and VDR inhibitor -13%.
Screening CCCN1C=CC(=CC=C(C#N)C#N)C=C1 returned USP2a inh inconclusive, PLK1 PBD block 76%, USP1-UAF1 inh 22µM*, GALK inhibitor 1%, FBPA coupling cs 0 and VDR inhibitor -6%.
`O=C1C=CC(=Nc2ccc3c(c2)Cc2cc(F)ccc2-3)O1` gave PLK1 PBD block inconclusive, USP1-UAF1 inh -7% and VDR inhibitor 56µM*.
`N=C1/C(=C/c2ccc(-c3cccc(C(=O)O)c3)o2)C(=O)N=C2SC=C(c3ccccc3)N12` gave USP2a inh -3%, PLK1 PBD block 15µM*, USP1-UAF1 inh inconclusive, GALK inhibitor -4%, FBPA coupling cs -10 and VDR inhibitor -21%.
CC1CCCCC1NC(=S)Nc1ccc(Cl)cc1Cl (stereo unspecified) was read as USP2a inh 0%, PLK1 PBD block -2%, USP1-UAF1 inh -6%, GALK inhibitor 2%, FBPA coupling cs 1 and VDR inhibitor 12%.

Compound activity from PubChem.
